Results filed as inconclusive are left out. Unmarked numbers belong to inactive results.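 How the source made its calls: active means cell viability at or below a set limit in both duplicate runs, the limit being the all-compound median minus 4 SD (cut at about 23% in these data, passing the limit was not always enough); inconclusive means no clear call, values can overlap the other calls; inactive means the rest.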
Test: growth suppression of beta-catenin knockout HCT116, pilot screen, human colon tumor cells (AID 823);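 further: 0% = wells killed by 20 µM Hyamine and 100% = untreated DMSO cell wells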
Conditions: CellTiter-Glo, 60 h, at 10 µM, hits give low values

| Structure (SMILES) | viability [%] |
| --- | --- |
| CC(=O)Nc1sc(C)c(C)c1CN1CCN(S(=O)(=O)c2ccccc2)CC1 | 88.5 |
| CC(C)CC(=O)Nc1ccc(C(=O)COc2ccc(-c3nnco3)cc2)cc1 | 88 |
| C=CCSC1=N/C(=C\c2ccc(C)o2)C(=O)S1 | 101 |
| Cc1ccc(-c2nn3c(C)nnc3s2)cc1NC(=O)c1ccco1 | 113 |
| CCN(CC)P1(=O)OC(c2cc(OC)c(OC)c(OC)c2)=Nc2c1c(C)nn2-c1ccccc1 (stereo unspecified) | 95.8 |
| CCc1ccc(NC(=O)c2ccc3c(c2)C(=O)N(Cc2ccco2)C3=O)cc1 | 93.6 |
| CSC1=NCCN1C(=O)c1ccc(Br)o1 | 102 |
| COc1ccccc1NC(=O)C1C2C=CC3(CN(Cc4cccnc4)C(=O)C13)O2 (stereo unspecified) | 98.2 |
| Cn1c(Cn2c(=O)sc3ccccc32)nnc1SCC(=O)NCc1ccccc1Cl | 100 |
| CCN1C(=O)c2ccccc2S(=O)c2ccc(C(=O)N3CCCC3)cc21 (stereo unspecified) | 93.3 |
| Cc1ccccc1CSc1nnc(Cn2c(=O)sc3ccccc32)n1C | 95.6 |
| O=C(NCc1ccccn1)C1CC(=O)N(C2CCCC2)C1 (stereo unspecified) | 103 |
| COc1ccccc1NC(=O)C1=C(C)NC(=O)NC1c1cccc(OC)c1OC (stereo unspecified) | 104 |
| CCOC(=O)C1CCCN(C(=O)c2cn(CC)c3ccc(S(=O)(=O)N(C)C)cc3c2=O)C1 (stereo unspecified) | 108 |
| CCCOC(=O)CSC1=C(C#N)C(c2ccccc2Cl)CC(=O)N1 (stereo unspecified) | 66.3 |
| COc1ccc(S(=O)(=O)Cc2ccc(C(=O)N3CCCC3)o2)cc1 | 96.7 |

Source: PubChem BioAssay
